Results as given in ChEMBL document CHEMBL2218924, “A broad activity screen in support of a chemogenomic map for kinase signalling research and drug discovery” (Biochem J, 2013).

Experiments:
[1] = target: T1, Serine/threonine-protein kinase 3 (Homo sapiens) (UniProt Q13188); settings: at 1 µM
T1 sequence (whole entry): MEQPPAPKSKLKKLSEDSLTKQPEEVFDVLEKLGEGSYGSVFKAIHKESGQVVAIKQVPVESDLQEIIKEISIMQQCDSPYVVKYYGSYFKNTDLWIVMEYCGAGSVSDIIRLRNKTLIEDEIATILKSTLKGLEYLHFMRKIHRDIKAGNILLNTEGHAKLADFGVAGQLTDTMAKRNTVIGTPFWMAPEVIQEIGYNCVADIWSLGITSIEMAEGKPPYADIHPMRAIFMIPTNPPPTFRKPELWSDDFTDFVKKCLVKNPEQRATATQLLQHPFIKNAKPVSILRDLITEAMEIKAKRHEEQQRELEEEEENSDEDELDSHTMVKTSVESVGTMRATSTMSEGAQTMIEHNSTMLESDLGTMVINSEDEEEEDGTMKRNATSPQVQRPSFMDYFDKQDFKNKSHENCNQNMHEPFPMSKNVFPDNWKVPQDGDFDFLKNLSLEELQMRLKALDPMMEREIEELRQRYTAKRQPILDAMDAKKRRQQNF

[2] = target: T1, Serine/threonine-protein kinase 3 (Homo sapiens); settings: at 10 µM
[3] = target: Serine/threonine-protein kinase 24 (Homo sapiens) (UniProt Q9Y6E0); settings: at 1 µM
[4] = target: Serine/threonine-protein kinase 24 (Homo sapiens) (UniProt Q9Y6E0); settings: at 10 µM
[5] = target: T2, Tyrosine-protein kinase Mer (Homo sapiens) (UniProt Q12866); settings: at 1 µM
T2 sequence (whole entry): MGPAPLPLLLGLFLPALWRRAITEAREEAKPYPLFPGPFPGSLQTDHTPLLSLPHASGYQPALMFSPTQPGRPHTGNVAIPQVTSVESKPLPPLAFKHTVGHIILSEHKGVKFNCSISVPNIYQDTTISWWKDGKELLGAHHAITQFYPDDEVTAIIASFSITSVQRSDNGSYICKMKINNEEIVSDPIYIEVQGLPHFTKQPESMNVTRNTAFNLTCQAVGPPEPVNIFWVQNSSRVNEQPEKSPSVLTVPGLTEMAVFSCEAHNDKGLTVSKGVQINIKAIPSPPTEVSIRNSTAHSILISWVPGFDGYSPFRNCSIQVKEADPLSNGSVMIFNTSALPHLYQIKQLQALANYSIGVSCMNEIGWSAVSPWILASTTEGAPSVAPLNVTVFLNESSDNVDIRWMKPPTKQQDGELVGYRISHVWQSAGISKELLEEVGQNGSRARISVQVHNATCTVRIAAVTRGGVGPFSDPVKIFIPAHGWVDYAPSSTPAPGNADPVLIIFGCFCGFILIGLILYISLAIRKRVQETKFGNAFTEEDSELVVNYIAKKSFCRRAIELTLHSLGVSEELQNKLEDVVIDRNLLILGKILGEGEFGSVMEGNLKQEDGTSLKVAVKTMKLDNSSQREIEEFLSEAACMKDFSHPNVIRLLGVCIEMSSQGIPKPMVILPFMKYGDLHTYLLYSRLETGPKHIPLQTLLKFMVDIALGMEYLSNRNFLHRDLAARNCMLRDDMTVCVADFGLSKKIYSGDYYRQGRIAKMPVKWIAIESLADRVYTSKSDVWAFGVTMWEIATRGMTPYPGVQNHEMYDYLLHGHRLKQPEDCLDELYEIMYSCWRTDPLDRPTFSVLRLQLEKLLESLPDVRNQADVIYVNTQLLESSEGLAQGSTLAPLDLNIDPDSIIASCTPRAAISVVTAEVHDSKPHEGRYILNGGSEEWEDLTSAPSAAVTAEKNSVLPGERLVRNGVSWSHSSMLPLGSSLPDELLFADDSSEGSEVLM

[6] = target: T2, Tyrosine-protein kinase Mer (Homo sapiens); settings: at 10 µM
[7] = target: Hepatocyte growth factor receptor (Homo sapiens) (UniProt P08581); settings: at 1 µM
[8] = target: Hepatocyte growth factor receptor (Homo sapiens) (UniProt P08581); settings: at 10 µM
[9] = target: MAP kinase-interacting serine/threonine-protein kinase 2 (Homo sapiens) (UniProt Q9HBH9); settings: at 1 µM
[10] = target: MAP kinase-interacting serine/threonine-protein kinase 2 (Homo sapiens) (UniProt Q9HBH9); settings: at 10 µM
[11] = target: T3, Muscle, skeletal receptor tyrosine-protein kinase (Homo sapiens) (UniProt O15146); settings: at 1 µM
T3 sequence (whole entry): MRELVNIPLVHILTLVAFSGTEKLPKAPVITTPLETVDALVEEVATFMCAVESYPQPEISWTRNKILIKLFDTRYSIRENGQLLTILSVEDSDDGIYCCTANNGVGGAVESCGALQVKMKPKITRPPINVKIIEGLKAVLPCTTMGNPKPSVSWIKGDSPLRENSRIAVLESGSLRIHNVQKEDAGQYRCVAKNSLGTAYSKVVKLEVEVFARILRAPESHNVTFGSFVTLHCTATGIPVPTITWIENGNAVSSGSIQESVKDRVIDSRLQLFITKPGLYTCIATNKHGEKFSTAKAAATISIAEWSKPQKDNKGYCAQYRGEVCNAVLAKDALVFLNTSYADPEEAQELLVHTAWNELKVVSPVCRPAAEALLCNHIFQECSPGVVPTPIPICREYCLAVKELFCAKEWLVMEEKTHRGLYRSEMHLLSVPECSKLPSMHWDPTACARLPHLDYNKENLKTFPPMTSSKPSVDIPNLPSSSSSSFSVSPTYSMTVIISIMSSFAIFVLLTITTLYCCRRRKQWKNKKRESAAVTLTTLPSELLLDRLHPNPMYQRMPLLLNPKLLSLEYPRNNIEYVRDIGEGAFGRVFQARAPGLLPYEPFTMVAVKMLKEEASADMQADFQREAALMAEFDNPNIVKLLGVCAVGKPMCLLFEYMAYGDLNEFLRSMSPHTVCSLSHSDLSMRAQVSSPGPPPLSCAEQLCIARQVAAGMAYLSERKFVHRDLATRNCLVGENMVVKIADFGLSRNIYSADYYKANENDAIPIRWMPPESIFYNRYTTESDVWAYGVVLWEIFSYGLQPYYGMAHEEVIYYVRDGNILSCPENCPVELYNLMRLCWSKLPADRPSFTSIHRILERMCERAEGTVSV

[12] = target: T3, Muscle, skeletal receptor tyrosine-protein kinase (Homo sapiens); settings: at 10 µM
[13] = target: T4, Serine/threonine-protein kinase Nek11 (Homo sapiens) (UniProt Q8NG66); settings: at 1 µM
T4 sequence (whole entry): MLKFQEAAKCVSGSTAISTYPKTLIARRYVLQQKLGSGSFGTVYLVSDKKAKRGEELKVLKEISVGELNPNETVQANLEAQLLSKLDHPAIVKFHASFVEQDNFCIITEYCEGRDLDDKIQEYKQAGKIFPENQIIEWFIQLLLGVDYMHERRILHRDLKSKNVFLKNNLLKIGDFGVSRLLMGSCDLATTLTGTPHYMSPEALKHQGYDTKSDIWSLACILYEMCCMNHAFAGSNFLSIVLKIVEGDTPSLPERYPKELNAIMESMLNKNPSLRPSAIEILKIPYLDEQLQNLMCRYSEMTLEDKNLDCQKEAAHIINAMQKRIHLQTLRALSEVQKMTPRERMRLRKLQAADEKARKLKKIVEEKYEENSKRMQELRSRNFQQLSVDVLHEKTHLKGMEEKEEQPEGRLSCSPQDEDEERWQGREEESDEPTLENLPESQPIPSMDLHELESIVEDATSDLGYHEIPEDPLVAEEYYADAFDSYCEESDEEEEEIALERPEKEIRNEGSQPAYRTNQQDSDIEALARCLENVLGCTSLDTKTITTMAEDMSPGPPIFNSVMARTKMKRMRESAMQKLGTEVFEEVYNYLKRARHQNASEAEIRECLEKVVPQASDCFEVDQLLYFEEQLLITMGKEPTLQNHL

[14] = target: T4, Serine/threonine-protein kinase Nek11 (Homo sapiens); settings: at 10 µM
[15] = target: T5, Serine/threonine-protein kinase Nek2 (Homo sapiens) (UniProt P51955); settings: at 1 µM
T5 sequence (whole entry): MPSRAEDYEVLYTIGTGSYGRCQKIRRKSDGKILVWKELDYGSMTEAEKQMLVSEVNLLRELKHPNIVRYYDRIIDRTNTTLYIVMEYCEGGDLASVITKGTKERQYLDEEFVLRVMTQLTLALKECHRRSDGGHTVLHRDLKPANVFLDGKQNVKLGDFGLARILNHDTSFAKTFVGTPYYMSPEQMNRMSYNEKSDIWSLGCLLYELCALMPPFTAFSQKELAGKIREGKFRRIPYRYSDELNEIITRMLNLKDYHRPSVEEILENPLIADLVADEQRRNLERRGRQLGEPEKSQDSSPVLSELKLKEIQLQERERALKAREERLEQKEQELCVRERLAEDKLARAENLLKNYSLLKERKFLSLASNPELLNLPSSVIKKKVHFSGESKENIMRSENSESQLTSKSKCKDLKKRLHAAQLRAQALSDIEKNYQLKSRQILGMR

[16] = target: T5, Serine/threonine-protein kinase Nek2 (Homo sapiens); settings: at 10 µM
[17] = target: T6, Serine/threonine-protein kinase Nek3 (Homo sapiens) (UniProt P51956); settings: at 1 µM
T6 sequence (whole entry): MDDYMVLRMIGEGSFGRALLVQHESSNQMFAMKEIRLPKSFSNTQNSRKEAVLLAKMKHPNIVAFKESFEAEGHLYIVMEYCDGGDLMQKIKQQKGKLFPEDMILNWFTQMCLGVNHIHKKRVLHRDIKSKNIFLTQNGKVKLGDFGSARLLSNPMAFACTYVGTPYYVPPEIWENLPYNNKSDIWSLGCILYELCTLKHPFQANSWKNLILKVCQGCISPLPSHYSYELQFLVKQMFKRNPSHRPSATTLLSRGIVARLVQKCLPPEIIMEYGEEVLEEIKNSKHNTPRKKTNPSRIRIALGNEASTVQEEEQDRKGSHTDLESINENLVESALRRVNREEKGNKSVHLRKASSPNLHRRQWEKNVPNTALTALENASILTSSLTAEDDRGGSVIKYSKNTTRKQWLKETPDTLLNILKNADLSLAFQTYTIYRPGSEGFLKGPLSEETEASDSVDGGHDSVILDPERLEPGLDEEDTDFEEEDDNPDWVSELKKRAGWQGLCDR

[18] = target: T6, Serine/threonine-protein kinase Nek3 (Homo sapiens); settings: at 10 µM
[19] = target: Serine/threonine-protein kinase tousled-like 2 (Homo sapiens) (UniProt Q86UE8); settings: at 1 µM
[20] = target: Serine/threonine-protein kinase tousled-like 2 (Homo sapiens) (UniProt Q86UE8); settings: at 10 µM

Chain of MAP kinase-interacting serine/threonine-protein kinase 2 (Homo sapiens) (Q9HBH9 whole entry, looked up): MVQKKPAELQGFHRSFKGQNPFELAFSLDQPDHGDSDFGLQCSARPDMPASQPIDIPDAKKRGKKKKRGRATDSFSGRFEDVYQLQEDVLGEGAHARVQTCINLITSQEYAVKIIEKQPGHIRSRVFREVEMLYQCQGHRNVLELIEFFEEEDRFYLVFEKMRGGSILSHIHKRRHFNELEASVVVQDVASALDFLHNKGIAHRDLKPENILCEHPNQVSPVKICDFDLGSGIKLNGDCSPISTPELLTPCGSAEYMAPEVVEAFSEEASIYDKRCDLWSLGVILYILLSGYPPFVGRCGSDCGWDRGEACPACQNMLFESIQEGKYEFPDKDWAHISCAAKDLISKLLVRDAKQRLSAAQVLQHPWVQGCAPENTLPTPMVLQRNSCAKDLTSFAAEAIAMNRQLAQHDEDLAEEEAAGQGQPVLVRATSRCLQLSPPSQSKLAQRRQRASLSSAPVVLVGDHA
Chain of Serine/threonine-protein kinase 24 (Homo sapiens) (Q9Y6E0 whole entry, looked up): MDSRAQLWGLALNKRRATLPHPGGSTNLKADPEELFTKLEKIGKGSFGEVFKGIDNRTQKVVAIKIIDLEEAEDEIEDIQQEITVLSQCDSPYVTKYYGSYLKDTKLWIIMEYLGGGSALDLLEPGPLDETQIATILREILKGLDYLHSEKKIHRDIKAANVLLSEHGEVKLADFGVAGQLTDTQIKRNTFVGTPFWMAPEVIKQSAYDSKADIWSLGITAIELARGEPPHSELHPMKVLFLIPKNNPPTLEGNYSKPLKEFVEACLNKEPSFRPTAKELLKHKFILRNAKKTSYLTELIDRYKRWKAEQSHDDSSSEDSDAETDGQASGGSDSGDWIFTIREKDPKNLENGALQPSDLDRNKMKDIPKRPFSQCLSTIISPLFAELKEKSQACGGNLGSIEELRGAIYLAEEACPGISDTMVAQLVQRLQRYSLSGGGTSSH
Chain of Hepatocyte growth factor receptor (Homo sapiens) (P08581 whole entry): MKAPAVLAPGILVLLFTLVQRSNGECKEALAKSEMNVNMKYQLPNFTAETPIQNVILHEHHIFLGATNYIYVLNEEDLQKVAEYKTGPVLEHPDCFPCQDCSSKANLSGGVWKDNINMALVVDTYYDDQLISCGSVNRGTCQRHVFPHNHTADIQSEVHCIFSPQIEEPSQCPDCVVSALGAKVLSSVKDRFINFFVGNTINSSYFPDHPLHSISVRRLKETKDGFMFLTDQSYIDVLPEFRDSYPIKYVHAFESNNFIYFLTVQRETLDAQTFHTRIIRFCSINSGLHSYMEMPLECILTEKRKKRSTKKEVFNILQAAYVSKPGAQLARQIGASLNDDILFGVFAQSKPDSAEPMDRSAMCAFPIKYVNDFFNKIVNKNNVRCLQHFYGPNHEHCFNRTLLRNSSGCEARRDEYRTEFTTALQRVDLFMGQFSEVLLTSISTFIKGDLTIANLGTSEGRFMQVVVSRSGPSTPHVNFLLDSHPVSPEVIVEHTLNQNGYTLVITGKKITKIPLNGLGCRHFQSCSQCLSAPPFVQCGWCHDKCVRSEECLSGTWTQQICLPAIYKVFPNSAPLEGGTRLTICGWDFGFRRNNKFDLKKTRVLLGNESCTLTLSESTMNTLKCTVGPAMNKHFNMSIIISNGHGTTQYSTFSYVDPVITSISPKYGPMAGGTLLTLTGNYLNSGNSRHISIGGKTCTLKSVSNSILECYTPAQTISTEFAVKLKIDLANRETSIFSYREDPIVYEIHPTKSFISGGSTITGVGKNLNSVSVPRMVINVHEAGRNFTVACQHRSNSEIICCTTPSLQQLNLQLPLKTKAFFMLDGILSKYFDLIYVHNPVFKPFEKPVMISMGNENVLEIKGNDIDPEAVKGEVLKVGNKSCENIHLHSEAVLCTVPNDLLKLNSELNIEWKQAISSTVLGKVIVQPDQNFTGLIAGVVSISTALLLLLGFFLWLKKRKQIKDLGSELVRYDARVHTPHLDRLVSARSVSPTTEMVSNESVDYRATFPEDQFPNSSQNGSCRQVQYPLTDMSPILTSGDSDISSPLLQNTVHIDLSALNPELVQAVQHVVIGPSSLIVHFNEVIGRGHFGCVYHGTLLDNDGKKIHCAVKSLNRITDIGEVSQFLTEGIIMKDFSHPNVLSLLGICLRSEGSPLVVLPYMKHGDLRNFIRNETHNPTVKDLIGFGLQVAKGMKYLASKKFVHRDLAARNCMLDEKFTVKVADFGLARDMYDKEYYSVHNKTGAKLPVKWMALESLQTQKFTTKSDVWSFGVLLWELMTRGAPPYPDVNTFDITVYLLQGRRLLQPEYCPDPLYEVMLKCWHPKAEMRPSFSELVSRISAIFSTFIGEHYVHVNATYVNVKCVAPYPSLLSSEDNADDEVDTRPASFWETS
Chain of Serine/threonine-protein kinase tousled-like 2 (Homo sapiens) (Q86UE8 whole entry, looked up): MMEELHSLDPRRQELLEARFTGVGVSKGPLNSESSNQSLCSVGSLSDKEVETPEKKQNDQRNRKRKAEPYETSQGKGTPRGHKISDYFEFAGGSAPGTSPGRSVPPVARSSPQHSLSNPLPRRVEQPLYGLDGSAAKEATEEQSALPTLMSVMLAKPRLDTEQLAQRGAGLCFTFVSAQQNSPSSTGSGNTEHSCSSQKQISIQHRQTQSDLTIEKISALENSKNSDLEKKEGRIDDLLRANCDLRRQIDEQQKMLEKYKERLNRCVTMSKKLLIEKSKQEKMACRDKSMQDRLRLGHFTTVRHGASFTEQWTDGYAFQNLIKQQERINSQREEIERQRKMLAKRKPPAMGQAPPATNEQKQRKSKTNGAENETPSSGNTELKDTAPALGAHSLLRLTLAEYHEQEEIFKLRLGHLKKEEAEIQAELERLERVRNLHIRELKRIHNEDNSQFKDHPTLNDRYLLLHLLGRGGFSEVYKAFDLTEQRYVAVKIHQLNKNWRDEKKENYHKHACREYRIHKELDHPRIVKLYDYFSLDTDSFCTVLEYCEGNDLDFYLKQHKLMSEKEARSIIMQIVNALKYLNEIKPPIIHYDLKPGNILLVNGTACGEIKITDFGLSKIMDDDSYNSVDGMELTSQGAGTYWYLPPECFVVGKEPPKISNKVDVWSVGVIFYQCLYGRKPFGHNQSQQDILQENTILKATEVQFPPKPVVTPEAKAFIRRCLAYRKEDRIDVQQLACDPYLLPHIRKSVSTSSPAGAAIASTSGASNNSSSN

Compound	residual activity [1]	residual activity [2]	residual activity [3]	residual activity [4]	residual activity [5]	residual activity [6]	residual activity [7]	residual activity [8]	residual activity [9]	residual activity [10]	residual activity [11]	residual activity [12]	residual activity [13]	residual activity [14]	residual activity [15]	residual activity [16]	residual activity [17]	residual activity [18]	residual activity [19]	residual activity [20]
COc1ccc(S(=O)(=O)N(CCO)c2ccccc2CN(C)C/C=C/c2ccc(Cl)cc2)cc1	99%	78%	78%	69%	93%	83%	113%	120%	106%	96%	79%	79%	95%	109%	105%	102%	80%	92%	92%	85%
Oc1c2ccccc2c2c3c(cccc13)N=N2	16%	10%	57%	21%	22%	9%	87%	75%	43%	10%	60%	24%	50%	47%	86%	81%	70%	79%	71%	38%
COc1cc2ncnc(N3CCN(C(=O)Nc4ccc(Oc5ccccc5)cc4)CC3)c2cc1OC	98%	86%	98%	117%	97%	60%	114%	–	92%	64%	71%	49%	110%	115%	81%	82%	110%	87%	88%	88%
CO[C@@H]1[C@H](N(C)C(=O)c2ccccc2)C[C@H]2O[C@]1(C)n1c3ccccc3c3c4c(c5c6ccccc6n2c5c31)C(=O)NC4	3%	0%	17%	7%	8%	6%	35%	40%	44%	27%	32%	13%	47%	49%	82%	86%	102%	37%	–	72%
N#Cc1cnc2cnc(NCc3cccnc3)cc2c1Nc1ccc(F)c(Cl)c1	42%	4%	27%	15%	–	–	–	–	98%	79%	93%	60%	88%	79%	–	–	37%	46%	73%	47%
Cn1nc2c3c(cccc31)C(=O)c1ccccc1-2	97%	–	74%	69%	53%	21%	–	84%	81%	72%	75%	81%	48%	55%	95%	84%	74%	91%	95%	–
CN(C)c1ccc(/C=C2\C(=O)Nc3ccccc32)cc1	108%	–	66%	49%	51%	36%	112%	107%	107%	95%	94%	25%	90%	90%	94%	113%	111%	75%	98%	97%
